# Assay outcomes (PubChem BioAssay)
# Rows were chosen to be rich in hits. Some 4.8% of all compounds tested hit in one or more screens of this group.
# DAX1 inh-1: blocks DAX1 repression of SF-1 activated StAR promoter; hit rate 1.1% among 370,000; inhibition, % at 6.8 µM; AID 652010; HEK293T StAR-luciferase reporter, SF-1/DAX-1 repression relief;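 active means inhibition above the mean over all tested compounds plus 3 SD, cut at about 3.6% in these data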;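 further: higher inhibition means more luminescence from relief of DAX-1 repression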
# hcDAF-12 act: H. contortus DAF-12 activation, primary screen. HEK293 hcDAF-12 lit1-tk-luc reporter, luminescence; 0% DMSO, 100% Δ7-dafachronic acid. activation, % at 6.8 µM. hit rate 1.4% among 370,000;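 active means activation above the mean of all tested compounds plus 3 SD, cut at about 5.5% in these data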
# SMARCA2 activ: increases SMARCA2 function in MMTV reporter cells; MG213 cells, MMTV-luciferase reporter, dexamethasone, overnight; activation, % at 9.1 µM; hit rate 1% among 370,000; in the data active means activation above about 7.8%
# ssDAF-12 act: activators of S. stercoralis DAF-12 nuclear receptor. HEK293 ssDAF-12/GRIP1 lit1-tk-luc reporter, luminescence; % of 3 µM dafachronic acid response. activation, % at 6.8 µM. hit rate 1% among 370,000. AID 652126;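 active means activation above the mean over all tested compounds plus 3 SD, cut at about 0.9% in these data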
# DAX1 inh-2: inhibits human nuclear receptor DAX1. HEK293 Gal4-DAX1 luciferase reporter, luminescence. inhibition, % at 6.75 µM. hit rate 0.99% among 340,000;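 active means inhibition above the mean over all tested compounds plus 3 SD, cut at about 4.2% in these data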;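 further: inhibition shows as a rise in luminescence from relieved DAX1 repression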
# Target sequence (P51843 207-470 limits assumed): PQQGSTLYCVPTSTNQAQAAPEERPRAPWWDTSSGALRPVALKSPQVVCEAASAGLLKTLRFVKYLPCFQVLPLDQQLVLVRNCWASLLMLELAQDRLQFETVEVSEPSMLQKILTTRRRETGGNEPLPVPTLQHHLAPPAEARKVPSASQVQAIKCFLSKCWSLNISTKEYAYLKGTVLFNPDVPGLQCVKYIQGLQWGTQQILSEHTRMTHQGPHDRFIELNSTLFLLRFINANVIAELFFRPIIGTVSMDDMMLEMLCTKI
# hgDAF-12 ag: hgDAF-12 agonism, primary luciferase screen | HEK293 GAL4-hgDAF12 UAS-luciferase reporter, agonist luminescence; normalized to butyrate control | activation, % at 6.8 µM | hit rate 1.8% among 370,000 | AID 687014;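 active means activation above a cutoff set at the mean of all screened compounds plus 3 SD, cut at about 10% in these data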
# A number is an active result; n = inactive; x = not tested or not shown.
SMILES,DAX1 inh-1,hcDAF-12 act,SMARCA2 activ,ssDAF-12 act,DAX1 inh-2,hgDAF-12 ag
O=C(NCCc1ccccc1Cl)[C@@H]1CCCN1C(=O)[C@H](Cc1cccnc1)NC(=O)N1CCOCC1,n,n,n,n,x,n
Cc1ccc(NC(=S)NC2CCN(Cc3ccccc3)CC2)cc1C,n,n,n,n,n,n
O=C(NCCN1CCCCC1)Nc1ccc([N+](=O)[O-])cc1,n,n,n,n,8.7,n
O=C(NCCN1CCCC1)c1ccc2c(c1)N(Cc1cccc(Cl)c1)C(=O)c1ccccc1S2(=O)=O,n,6.2,n,n,n,n
O=C(CSc1nccc(=O)[nH]1)Nc1ccc2c(c1)OCCO2,n,n,n,n,4.8,11
C=CCn1c(SCC(=O)Nc2ccccc2-c2ccccc2)nnc1-c1ccc(Cl)cc1,n,n,n,n,x,n
CCOc1ccc(-n2c(SCC(=O)c3ccc4ccccc4c3)nnc2-c2cccc(Cl)c2)cc1,n,n,n,n,x,n
COc1cccc(/C=N/NC(=S)Nc2cccc(C(=O)O)c2)c1,n,n,n,1.6,n,n
Cc1ccc(Cn2cc(CN(C)S(=O)(=O)c3ccccc3Br)nn2)cc1,n,n,n,n,x,n
Cc1oc2c(C)c3oc(=O)c(CCC(=O)NCCCN4CCOCC4)c(C)c3cc2c1C,n,n,n,n,6.7,n
Cc1cn(CCC(=O)Nc2ccccc2N2CCOCC2)c2ccccc12,n,6.0,n,n,6.8,n
C#CCNC(=O)C[C@H]1C[C@@]2(C(=O)OC)C(=C[C@H](COCc3ccccc3)O[C@@H]2C)N(CCC2=CCCCC2)C1=O,n,n,n,n,x,n
CCn1ccc(C(=O)Nc2ccccc2SC)n1,n,n,n,n,n,11
Cc1ccc(-c2nc3c(c(=O)c4ccccc4n3C)c(=O)n2-c2ccc(F)cc2)cc1,n,5.6,n,n,n,n
Cc1cccc(NC(=O)C2C(C(=O)O)C3C=CC2C32CC2)c1C (stereo not drawn),n,n,n,n,n,n
CCOC(=O)N1CCN(C(=O)C[C@H]2C[C@@]3(C(=O)OCC)CCCC4=C3N(CCC4)C2=O)CC1,n,n,n,n,x,n
COC(=O)[C@]12CCCCC=C1N(Cc1ccc(OC)cc1)C(=O)[C@@H]2CC(=O)N1CCOCC1,n,n,n,n,x,n
Cc1cc(NC(=O)CCCC(=O)N(CC(=O)NCCc2ccccc2)Cc2ccc(F)cc2)no1,n,n,n,1.1,n,n
O=C(Nc1nc(-c2ccncc2)cs1)c1ccco1,n,n,n,n,n,n
CN(C)c1nc(=NCc2cccs2)ss1,n,n,13.3,n,n,n
C/C(CC(=O)Nc1ccc(N(C)C)cc1)=N\NC(=O)c1ccc(F)cc1,n,n,n,n,n,n
CCCN(CC1CC1)C(=O)CN1C(=O)C2CCCCN2C(=O)c2ccccc21 (stereo not drawn),n,n,n,n,x,n
CCOC(=O)c1cn2nc(Oc3ccc(NC(C)=O)cc3)ccc2n1,n,n,n,n,4.9,n
COc1cc(C(=O)Nc2nc3ccc(S(C)(=O)=O)cc3s2)cc(OC)c1C,n,n,n,n,n,n
Oc1ccc(/C=C/c2ccc3cccc(O)c3n2)cc1Br,n,n,n,n,n,10.5
SMILES,DAX1 inh-1,hcDAF-12 act,SMARCA2 activ,ssDAF-12 act,DAX1 inh-2,hgDAF-12 ag
COc1ccc2nc(NC(=O)CSc3nnc(C)n3N)sc2c1,3.8,n,n,n,n,n
Cc1ccc(NCc2ccccc2F)cc1,n,6.2,n,n,n,n
O=C(/C=C/c1ccc(F)cc1)NCC1(c2ccccc2)CCOCC1,n,n,n,n,n,n
COc1ccc(C(=O)c2c3ccc(OC)cc3[n+]([O-])n2Cc2ccc(C(N)=O)cc2)cc1,n,6.3,n,n,n,n
COc1ccc(C(C)=O)cc1COC(=O)Cc1n[nH]c(=O)c2ccccc12,n,n,n,n,5.3,n
O=C(NC(=S)Nc1ccccc1Cl)c1cncc(C#Cc2ccccc2)c1,n,n,n,n,4.4,n
O=C(Nc1ccccc1)c1ccn[nH]1,n,n,n,n,4.3,n
CC(/C=N\NC(=O)CSc1nnc(-c2ccc(Br)cc2)n1-c1ccccc1)=C\c1ccco1,n,n,n,n,x,n
Nc1ccc(S(=O)(=O)NCc2ccccn2)cc1,n,n,n,n,n,n
CNc1nnc(-c2ccc(OC)cc2)s1,n,n,n,n,5.3,10.7
COc1ccccc1C(=O)Nc1nnc(S(=O)(=O)N2CCC(C)CC2)s1,n,n,n,n,5.0,n
Cn1c2ccccc2c(=O)c2c(=O)n(-c3ccc(F)cc3)c(-c3cccs3)nc21,n,n,n,n,n,n
O=C(c1cccc(F)c1)n1ccc2ccc(-c3ccc4ccn(Cc5ccccc5)c4c3)cc21,n,n,n,n,x,n
Cc1ccc(-c2ccc(CCC(=O)O)o2)cc1,n,n,n,2.6,n,n
O=C(O)C(Cc1ccccc1)N1C(=O)c2ccccc2C1=O (stereo not drawn),n,n,n,n,n,n
COc1ccc(C(=O)Nc2ccc(N3CCN(C)CC3)cc2)cc1,n,n,n,n,n,n
COc1ccc(-c2nnc(SCc3ccccc3F)o2)cc1,4.4,6.4,n,n,n,12
COC(=O)[C@]12C[C@H](CC(=O)NCCC(C)C)C(=O)N(Cc3ccc4c(c3)OCO4)C1=C[C@H](C(C)(C)C)O[C@@H]2C,n,n,n,n,x,n
CSc1nc(Cl)c(Cc2ccc(OCC(C)C)cc2)c(N2CCOCC2)n1,n,5.9,n,n,n,n
O=[N+]([O-])c1cccc(/C=N/n2cnnc2)c1,n,n,n,n,6.3,n
CCN=C1NC(CCc2ccccc2)C(C(=O)OC)=C(C)N1Cc1ccccc1C(F)(F)F (stereo not drawn),n,n,n,n,x,n
Cc1cccc2nc(-c3cccc(NC(=O)Cc4ccccc4)c3)cn12,n,n,13,n,n,n
C=CCn1c(C)nc2c(sc3nc4c(cc32)COC(C)(C)C4)c1=O,n,n,n,n,4.7,12.8
COC(=O)C1=C(C)N(C)C(=NCc2ccccc2)NC1c1ccccc1C(F)(F)F (stereo not drawn),n,n,n,n,x,n
COc1ccc(-c2cc(C(=O)NN=C/C(C)=C/c3ccccc3)[nH]n2)cc1,n,n,n,n,x,n
O=C(NCCCCC(NC(=O)c1ccccc1)C(=O)O)OCc1ccccc1 (stereo not drawn),n,n,n,n,x,n
N#Cc1ccc(Cn2ccc3ccc(-c4ccc5ccn(Cc6ccccc6)c5c4)cc32)cc1,n,n,n,n,x,n
O=C(CCC1CCN(Cc2ccccc2Cl)CC1)NC1CC1,n,n,n,n,n,n
CC(C)CC(OC(=O)c1ccc(Cl)nc1)C(=O)NC1CCCC1 (stereo not drawn),n,n,n,1.1,n,n
O=C(O)CC(NC(=O)Cc1ccc([N+](=O)[O-])cc1)c1ccc2c(c1)OCO2 (stereo not drawn),n,n,n,n,4.4,n
